# Bioassay records as filed in PubChem BioAssay.
# ALOX15 inhib: inhibitors of human 15-lipoxygenase (ALOX15); P16050; purified 15hLO-1, xylenol orange hydroperoxide absorbance; Potency, µM (titrated, usually from 57.1 µM), for inactives: at the highest dose activity change, negative = inhibition, actives largely listed as inhibitors; 74,000 tested, 1.4% active; further: on the % scale 0 is the no-effect control and ±100 the full control effect; nearly all actives have a fitted effect of over 55% in size
#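 40 nM 15hLO-1 + cpd, 15 min RT; start w/ 50 uM AA (final), 6 min RT; stop/detect w/ 200 uM XO + 300 uM Fe(II) in 50 mM H2SO4, 30 min; A573/A405. Buffer 25 mM Hepes pH 7.5, 0.01% Triton X-100. No-enzyme wells as negative control.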
# Casp1 inh: caspase-1 (human) inhibition, allosteric or competitive | P29466 | Caspase-1 enzyme, Ac-WEHD-AFC fluorogenic rate | Potency, µM (highest dose often 57.5 µM), inactives show at the highest dose activity change, negative = inhibition, most hits filed as inhibitors | 75,000 tested, 0.03% active;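 further: plate controls were vehicle for no effect and no substrate for full effect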
# Target sequence (P29466 120-297 limits assumed): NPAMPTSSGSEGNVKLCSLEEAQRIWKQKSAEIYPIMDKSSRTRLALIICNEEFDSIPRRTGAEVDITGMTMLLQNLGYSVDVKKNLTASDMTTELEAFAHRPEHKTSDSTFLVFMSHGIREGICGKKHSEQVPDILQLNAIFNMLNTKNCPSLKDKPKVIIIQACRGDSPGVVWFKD
# Target sequence (P29466 317-404 limits assumed): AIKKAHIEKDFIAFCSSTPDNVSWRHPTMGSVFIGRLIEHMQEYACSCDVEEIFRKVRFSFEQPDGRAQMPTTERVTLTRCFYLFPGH
# ERK AVP block: vasopressin-driven ERK pathway inhibition | HEK293-V1b, vasopressin-stimulated pERK AlphaScreen | Potency, µM (titrated, usually from 57.5 µM), for inactives: top-dose activity, negative = inhibition, most hits filed as inhibitors | 72,000 tested, 0.99% active; further: on the % scale 0 is the no-effect control and ±100 the full control effect; nearly all actives have a fitted effect of over 55% in size
#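 qHTS, compounds titrated on V1b-expressing HEK293 cells. Preincubation 30 min at 37C, vasopressin 25 nM for 5 min, lysis 10 min, bead incubation 5 hr at room temperature.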
# Caspase-7 inhib: caspase-7 (human) inhibition, allosteric or competitive; Potency, µM (highest dose often 57.5 µM), without a hit: top-dose activity change, negative = inhibition, most hits filed as inhibitors; 75,000 tested, 0.02% active; recombinant caspase-7, Ac-DEVD-AFC fluorescence rate; active means well fitted inhibition curve with a large enough effect in the main read-out, with a control signal flat, not every such curve was filed as active; inconclusive means small, poorly fitted or top-dose-only effect, or a change in a side signal; further: % of control where 0% means no effect
# Target sequence (P55210 24-198 limits assumed): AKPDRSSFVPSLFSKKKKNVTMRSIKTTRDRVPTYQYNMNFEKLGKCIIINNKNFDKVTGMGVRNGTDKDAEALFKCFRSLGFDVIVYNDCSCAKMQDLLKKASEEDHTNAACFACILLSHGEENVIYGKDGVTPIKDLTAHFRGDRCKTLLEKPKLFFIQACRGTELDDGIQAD
# Target sequence (P55210 207-303 limits assumed): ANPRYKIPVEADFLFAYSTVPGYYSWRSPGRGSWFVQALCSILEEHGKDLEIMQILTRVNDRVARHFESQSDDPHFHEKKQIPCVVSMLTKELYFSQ
# HEK293 cAMP ctrl: counter-screen for TSHR agonists: cAMP increase in parental HEK293; Potency, µM (top dose mostly 57.1 µM), inactives show at the highest dose activation, hits mostly activators; parental HEK293 CNG cAMP sensor, membrane potential fluorescence; 73,000 tested, 2.5% active; further: % of control where 0% means no effect; nearly all actives have a fitted effect of over 55% in size
#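 Parental HEK 293 cells stably expressing a modified CNG channel (no TSHR) report cAMP rise as membrane depolarization. Membrane potential dye with 100 uM RO 20-1724 was loaded for 60 min at room temperature, then compound added for 30 min; fluorescence read at 590 nm.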
# TSHR agonist: agonists of human thyroid stimulating hormone receptor; P16473; HEK293-CNG-TSHR cells (CNG channel as cAMP sensor), membrane potential dye, cAMP; Potency, µM (top dose mostly 57.1 µM), without a hit: at the top dose activation, usual class: activators; 73,000 tested, 0.48% active; active means well fitted activation curve with a large enough effect in the main read-out, with a control signal flat, not every such curve was filed as active; inconclusive means small, poorly fitted or top-dose-only effect, or a change in a side signal; inactive means no such curve, though single readings can be large or run the other way; % of control where 0% means no effect;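 further: the control signal comes from parental cells without the receptor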
#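 HEK 293 cells stably expressing TSHR and a modified CNG channel, with CNG-only parental cells as counterscreen, were preloaded 60 min at room temperature with membrane potential dye containing 100 uM RO 20-1724. Compound exposure was 30 min, and depolarization was read as fluorescence at 590 nm.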
# * marks the source's active call; other numbers are inactive results; ? = inconclusive; . = no result given; [ ] = another dose, or the depositor's remark. Rows were chosen to be rich in hits. Some 4.8% of all compounds tested hit in one or more screens of this group. Unless noted, the call rests on the fitted dose curve; in most records, active means well fitted curve in the direction sought with a large enough effect; inconclusive means small, poorly fitted or top-dose-only effect, or another doubt; inactive means no such curve, though single readings can be large; an effect the other way counts as inactive or inconclusive. Potency means the concentration at half of the fitted maximal effect.
SMILES,ALOX15 inhib,Casp1 inh,ERK AVP block,Caspase-7 inhib,HEK293 cAMP ctrl,TSHR agonist
COC(=O)COc1ccc(S(=O)(=O)NCCC2=CCCCC2)cc1C,6.31µM*,-2.5%,14.9%,-6.9%,?,?
O=C(CSCc1nc2ccccc2[nH]1)N1CCN(c2ccc(F)cc2)CC1,8.5%,1.2%,-29.9%,-12.5%,15.8%,25.7%
CCN(CC)CCCC(C)NC(=O)c1ccc(-n2c(=O)c(=O)[nH]c3ccccc32)cc1 (stereo not given),2.1%,0.4%,.,-1.0%,4.6%,5.5%
O=C(CCn1c(=S)[nH]c2cc3c(cc2c1=O)OCO3)NCCN1CCCC1,8.7%,-1.4%,-6.1%,0.0%,-0.4%,-2.0%
CCOC(=O)C1=C(C)NC(=O)NC1C1CC=CCC1 (stereo not given),5.6%,1.2%,-1.0%,-0.7%,5.1%,-12.8%
COc1ccc(-c2cc(-c3ccccc3)nc(N3CCCC3)n2)cc1OC,-9.4%[11.4 µM],.,30.4%,?,10.9%[11.4 µM],3.16µM*
CCOc1ccc2[nH]c(=O)c(C(c3nnnn3Cc3ccco3)N3CCC(C)CC3)cc2c1 (stereo not given),?,-16.0%,-10.3%,-24.4%,31.6µM*,?
O=C(NCc1cccnc1)C1CC(c2ccc(F)cc2)=NO1 (stereo not given),26.0%,0.8%,3.2%,1.9%,11.7%,-0.6%
CCCn1c(-c2ccc(F)cc2)nc2c(N3CCN(Cc4nc(OC)cc(OC)n4)CC3)nc(C)nc21,-3.4%,-3.4%,-20.9%,-3.0%,15.8µM*,?
CC(=O)S[C@@H]1CC2=CC(=O)CC[C@@]2(C)[C@H]2CC[C@]3(C)[C@H](CC[C@@]34CCC(=O)O4)[C@H]12,-5.6%,0.8%,18.8%,2.4%,4.3%,1.9%
O=c1cnc2cnc(N3CCOCC3)nc2n1Cc1ccc(F)cc1,-8.8%,?,?,-25.0%,2.51µM*,?
N#Cc1nc(-c2ccco2)oc1N1CCN(Cc2ccccc2)CC1,-1.5%,-7.7%,-21.4%,-1.4%,16.8%,24.4%
C[C@H](CO)NC(=O)[C@@H]1C[C@H]1[C@@H](NP(=O)(c1ccccc1)c1ccccc1)c1ccccc1,.,0.8%,3.1%,0.8%,15.8µM*,?
O=C(c1nn(Cc2ccccc2)c(=O)c2ccccc12)N1CCN(c2ccccn2)CC1,2.6%,1.3%,-25.1%,-0.5%,3.98µM*,?
CCCCn1c(=N)n(CC(O)COc2ccccc2)c2ccccc21 (stereo not given),3.2%,-0.1%,-9.4%,3.1%,1.26µM*,?
COCCn1c(=S)[nH]c2cc(C(=O)N3CCc4ccccc43)ccc2c1=O,-4.5%,-1.9%,?,-3.3%,15.8µM*,?
COC(=O)Nc1sc2c(c1C(N)=O)CCCCCC2,12.6µM*,-1.9%,-16.9%,0.6%,3.0%,.
CC1=CC2=C(OC1N(C)C)c1cccc3cccc(c13)C2=O (stereo not given),7.94µM*,?,?,-23.5%,1.1%,-9.7%
Cc1noc(C)c1C(=O)N1CCC[C@@]2(CCN(C(c3ccccc3)c3ccccc3)C2)C1,-3.8%,-0.9%,12.9%,0.7%,9.2%,5.6%
O=C1c2ccccc2C(=O)N1CCCSc1nc2ccccc2o1,-11.4%[11.4 µM],-1.6%,?,-0.6%,3.98µM*,?
CCOC(=O)C1CCN(C(=O)CCc2nc3ccccc3[nH]2)CC1,17.3%,3.1%,-24.7%,1.0%,2.9%,0.3%
CS(=O)(=O)N(CC(=O)O)c1ccccc1,4.7%,-1.5%,.,-1.3%,1.7%,2.3%
Cc1noc(C)c1CN1C(=O)NC(Cc2ccccc2)(Cc2ccccc2)C1=O,-1.8%,1.5%,5.2%,5.4%,-0.5%,25.1µM*
Cc1ccccc1-c1nc(Nc2ccncc2)c2ccccc2n1,?,-2.6%,-5.9%,-4.6%,8.7%,4.7%
Cc1ccc(C2C3=C(CC(C)(C)CC3=O)NC3=C2C(=O)CC(C)(C)C3)o1,2.6%,-11.3%,-12.6%,-13.4%,2.5%,12.6µM*
SMILES,ALOX15 inhib,Casp1 inh,ERK AVP block,Caspase-7 inhib,HEK293 cAMP ctrl,TSHR agonist
Cc1cccc(CNc2cc(-c3ccc(C(=O)N(C)C)cc3)ncn2)c1,-21.1%,-1.0%,-11.3%,-0.4%,?,?
O=C(NCc1ccco1)C1CCN(C(=O)c2cc3sccc3n2Cc2ccc(Cl)cc2)CC1,?,-3.5%,?,-3.4%,12.6µM*,?
O=C1c2cccc(O)c2C(=O)c2c(O)cccc21,?,2.9%,?,-7.1%,-24.2%,?
Cn1cccc1-c1nc2ccc(NC(=O)c3cccs3)cc2[nH]1,-23.8%,-1.1%,20µM*,-0.8%,1.4%,4.4%
N#Cc1cccc(NC(=O)N2CC[C@@]3(CCCNC3)C2)c1,1.2%,-1.9%,-17.7%,0.4%,-6.6%,3.5%
Cc1cc(C(=O)CSc2nnnn2-c2ccc(O)cc2)c(C)n1Cc1ccc2c(c1)OCO2,-20.9%,-2.2%,14.4%,-1.9%,?,?
COc1ccccc1N(C(=O)c1ccco1)C(C(=O)NC1CCCC1)c1cccnc1 (stereo not given),17.9%,2.7%,-7.2%,-2.1%,?,?
CCOc1ccccc1CNC(=O)C1CCN(C(=O)c2sccc2-n2cccc2)CC1,-2.9%,-1.9%,.,-1.2%,-11.7%,18.5%
Cc1ccc(N(CC(=O)N2CC(=O)Nc3ccccc32)S(=O)(=O)c2ccc3c(c2)OCCO3)cc1,-21.1%,-4.4%,-0.5%,-0.4%,10.1%,7.94µM*
CC(=O)C1=C(C)NC(SCSc2ccccc2)=C(C#N)C1c1cccnc1 (stereo not given),0.316µM*,?,-6.5%,-28.1%,24.2%,.
Cc1ccc(Cn2cccc(NC(=O)c3ccco3)c2=O)cc1,1.2%,-0.5%,10.8%,-3.3%,15.8µM*,?
COc1ccc(CNc2ncncc2-c2ccoc2)c(OC)c1,15.5%,-0.8%,-9.6%,-6.6%,10µM*,?
O=C1[C@@H]2C=CC=CC2=NC(=S)N1CCN1CCC(=C(c2ccc(F)cc2)c2ccc(F)cc2)CC1,-28.8%,1.5%,-0.8%,-0.8%,?,?
COc1cc(C2CC(=O)N3CN(c4ccccc4C)CSC3=C2C#N)cc(OC)c1OC (stereo not given),3.98µM*,-11.0%,-14.7%,-17.1%,-11.1%,14.9%
Cc1ccc2[nH]c3nc(SCCN4CCOCC4)nnc3c2c1,2.51µM*,-2.3%,-3.3%,-0.6%,-2.4%,-13.7%
COc1ccc2nc(SCC(=O)Nc3ccc(S(=O)(=O)N4CCCC4)cc3)c(C#N)cc2c1,-1.2%,.,0.1%,?,3.16µM*,?
COCC(=O)N1CCC2(CCN(Cc3ccc(C#N)cc3)CC2)CC1,6.7%,-4.0%,0.9%,-1.5%,1.0%,-0.7%
Cc1nc2sc3c(c2c(=O)o1)CCCC3,-3.0%,-0.5%,5.6%,0.5%,-1.8%,0.6%[11.4 µM]
N#CCCn1c(=O)c(-c2cccc(C#N)c2)nc2cnc(Oc3cccc(Cl)c3)nc21,0.8%,.,-2.0%,?,5.6%,-22.6%
COc1ccc(-n2c(=O)c3c4c(sc3n3c(C)nnc23)CCCC4)cc1,-12.4%,-1.6%,12.8%,0.4%,0.7%,1.0%
Cc1cccc(-c2nnc(SCc3nc4ccccc4[nH]3)n2Cc2ccco2)c1,7.2%,-6.1%,-24.5%,-3.4%,12.6µM*,?
CC(=O)NCCNc1cc(-c2ccccc2C)ncn1,6.7%,-0.6%,1.6%,-2.6%,0.4%,6.2%
